In all, about 48,000 compounds went through this assay and about 13,000 (27%) showed an effect of 50% or more. The list shows a part of the results.
system: Wolbachia pipientis; assay: Anti-Wolbachia Cell-Based Screen; assay type: functional; set-up: scale not given: in the data most compounds retested in dose-response had high values; conditions: 5 µM

| Compound | Percent Effect [%] |
| --- | --- |
| CC(C)(C)c1c[nH]c([C@@H]2COCCN2C2CCNCC2)n1 | -5.137 |
| COCCOc1ccnc(-c2noc([C@@H]3CCCN3C(C)C)n2)c1 | -15.24 |
| CC(C)Cc1cc(C(=O)NC(C)C)[nH]n1 | 116 |
| CC(=O)N1C[C@@H]2C(=O)N(C)C3(CCN(C(=O)C(C)C)CC3)[C@@H]2C1 | -11.94 |
| CN(C)C(=O)c1cn[nH]c1C1CCCN1Cc1nccn1C.O=CO (stereo not given) | 83.24 |
| Cc1cnn(CC(=O)N2CCC3(CCC(=O)N(CC(C)O)C3)CC2)c1 (stereo not given) | -3.932 |
| O=C(O)C(F)(F)F.c1csc(CN2CCCn3cnc(COCC4CC4)c3C2)n1 | -1.239 |
| CCCn1nc(C)c(-c2cncn2CCN(C)C2CCCC2)c1C.Cl | 99.02 |
| O=C(CSc1ccccc1)N1CCC(N2CCCCC2=O)CC1 | -3.003 |
| CNC(=O)c1cccc(CNC(=O)C2CC(=O)N(CCN(C)C)C2)c1 (stereo not given) | -3.95 |
| Cn1ccnc1SCC(=O)NCCC1CCCO1 (stereo not given) | 1.622 |
| O=S(=O)(c1cccs1)N1CCCCC1c1ccn[nH]1 (stereo not given) | 120.2 |
| Cc1csc(N2CCN(Cc3ccn(C)c(=O)c3)CC2)n1 | 7.447 |
| O=C1O[C@@H]2CN(CCc3ccccc3)C[C@@H]2N1CCCN1CCOCC1 | -3.811 |
| CC(C)N(C)CC(=O)N1CCCC(n2ccnc2)C1 (stereo not given) | -10.62 |
| Cc1cnc(C(=O)N2CCC3(CC2)CC(c2ccccc2)C(=O)N3)cn1 (stereo not given) | -6.858 |
| Cc1nnc(CSc2ccc(C(F)(F)F)cn2)o1 | -11.49 |
| Cc1nc2c(N3CCC(O)(Cn4ccnc4)CC3)ncnc2o1 | 2.472 |
| COCCN(Cc1cccc(O)c1)Cc1ccccc1F | 0.04507 |
| COc1ccc(F)cc1C(C(=O)O)N1CCSCC1 (stereo not given) | -3.942 |
| Cc1ncsc1CCN(C)C(=O)CN1C(=O)OC[C@@H]1c1ccccc1 | -3.352 |
| Cc1ccc(C(=O)N2CCOCC2)cc1NCc1ccsc1 | -10.53 |
| CN(C)S(=O)(=O)N1CC[C@]2(O)CCN(c3nc4ccccc4s3)C[C@@H]2C1 | 10.05 |
| CC(=O)NC1CCCN(C(=O)NCc2cccnc2)C1 (stereo not given) | 121 |
| CNC(=O)CS(=O)(=O)C1CCN(S(=O)(=O)C2CC2)CC1 | -8.784 |
| CCOc1ccc2nc(CN3CCOC(CN)C3)ccc2c1 (stereo not given) | 8.772 |
| Cc1cccc(CN2CC3(CCN(C4CCOC4)CC3)OCC2=O)n1.O=C(O)C(F)(F)F.O=C(O)C(F)(F)F (stereo not given) | 100.8 |

| Compound | Percent Effect [%] |
| --- | --- |
| CCOC(=O)CN1CCC2(CC1)CC(=O)c1ccc3ccccc3c1O2 | 117.9 |
| Cc1ccc(C(=O)N2CCn3cc(CN4CCCCC4)nc3C2)o1.O=C(O)C(F)(F)F | 18.27 |
| Cn1cc(-c2cnc3n2CCC32CCN(S(=O)(=O)C3CC3)CC2)cn1.O=C(O)C(F)(F)F | 2.089 |
| Cc1ccc(N2CC3(CCN(C(=O)c4ccoc4)C3)C2)nn1 | 11.71 |
| CCN(CC)S(=O)(=O)N1CCc2nc(C3CCNCC3)ncc2C1.Cl | 116.7 |
| O=C1CNc2ncnc(Nc3cnn(Cc4ccc(F)cc4)c3)c2N1 | 101.7 |
| COc1ccccc1C(=O)N1Cc2cc(C)ccc2OCC1CN(C)C.Cl (stereo not given) | -11.9 |
| COc1ccc(CNCC2CNc3ccnn3C2)cn1 (stereo not given) | 96.76 |
| CC(C)n1nc(Cn2cccc2)c2c1CN(C1CCOCC1)C2.O=C(O)C(F)(F)F | -6.023 |
| CN(c1ncc(S(N)(=O)=O)s1)C1CCC1 | 11.92 |
| NC(=O)c1cccc2nc([C@H]3CCN(Cc4ccccc4F)C3)[nH]c12 | 1.754 |
| CCC(CNc1ncnc2oc(C)nc12)Cc1ccccc1 (stereo not given) | -28.36 |
| Cc1cc2nc(C(C)C)cc(N[C@H](C(N)=O)C(C)C)n2n1 | -8.312 |
| COc1cc(CNC(=O)c2c(C)noc2C(C)C)ccn1 | 8.071 |
| CC(C)C1Nc2ccccc2C(=O)N1CC(=O)Nc1nc2c(s1)CCC2 (stereo not given) | 128.1 |
| CN(CCOc1ccc(F)cc1)S(=O)(=O)N1CCOCC1 | -1.618 |
| Cn1cnnc1CN1CCC2(CCC(=O)N(Cc3ccccn3)C2)CC1 | -8.652 |
| O=C(CCn1ccccc1=O)Nc1ccc(F)c(Cl)c1 | 4.502 |
| O=C(CO)N1CCC(c2ccnc(Nc3cc(C(F)(F)F)ccn3)n2)C1 (stereo not given) | 149.1 |
| Cc1ccc(N2CCc3sc(C(=O)NCCN4CCCC4)cc32)nn1 | 102.9 |
| Cc1nc(N)sc1C(=O)N[C@H]1CN(CCO)C[C@@H]1C1CC1 | 15.87 |
| CC1=C(C(=O)N2CCOC(Cc3cccc(C(F)(F)F)c3)C2)OCCO1 (stereo not given) | -4.78 |
| CN(C)S(=O)(=O)N1CC(c2ccnc(Nc3ccccn3)n2)C1 | 81.46 |
| CCCc1cc(CN(C)C2CSCCSC2)n[nH]1 | -33.01 |
| O=C(c1cc[nH]n1)N1CCCC(c2cccc(-n3ccnc3)n2)C1 (stereo not given) | -0.007784 |
| O[C@H]1CN(Cc2c[nH]nc2-c2ccccc2)CC[C@@]12CCCO2 | 151.3 |
| Cc1cccc(C)c1OC1CN(Cc2cnn(C)c2)C1 | -10.44 |

| Compound | Percent Effect [%] |
| --- | --- |
| Cl.Cl.Clc1cccc(C[C@@H]2NCCC[C@@H]2Nc2ccccc2)c1 | 167.6 |
| CN1CCO[C@@H]2CN(S(=O)(=O)c3ccc(F)cc3)CC[C@@H]2C1.O=C(O)C(F)(F)F | -6.683 |
| OCC1CCCCN1Cc1nc(Cc2ccccc2)no1 (stereo not given) | 15.34 |
| CCc1ccc(OCCN(C)C(=O)c2ccncc2Cl)cc1 | -12.28 |
| c1ccc(-c2noc(CN3CCc4cncnc4C3)n2)nc1 | 12.32 |
| CCn1cc2c(n1)C(COCC1CC1)CN(C(=O)c1ccsc1)C2 (stereo not given) | 2.501 |
| CCOCC1CN(C(=O)Cc2ccccn2)Cc2c1cnn2CC (stereo not given) | -48.51 |
| CNS(=O)(=O)c1ccc(CN2CCCN(c3ccccc3)CC2)cc1 | 23.15 |
| CC(C)[C@H](NC(=O)c1cccc(CCC(C)(C)O)c1)C(N)=O | -12.73 |
| Cc1nn(-c2ccccc2)nc1C(=O)NCC(c1ccsc1)N(C)C (stereo not given) | -0.008163 |
| COCCN1CCC1c1cc(NC2CCCC2)nc(C)n1 (stereo not given) | 74.49 |
| Cc1ccn(CCNc2ncnc3c2CCN(c2cnccn2)CC3)n1 | 7.115 |
| CCOCC1CCN(C(=O)Nc2ccc3c(c2)CCCO3)C1 (stereo not given) | -8.757 |
| O=C(CC1CC1)N1CCC2(CC(=O)N(c3cccc(F)c3)C2)C1 (stereo not given) | -13.04 |
| CCOc1ccccc1-c1noc(CN(C)Cc2cnn(C)c2)n1 | -16.57 |
| N#Cc1nccnc1N1CCC(C(O)c2cccs2)CC1 (stereo not given) | 6.256 |
| O=C(Nc1ccc(F)cc1)N1C[C@H]2CC[C@@H]1CN(Cc1cccnc1)C2 | -11.36 |
| CC(=O)N(C)c1nc(CN2CCCC2Cn2nc(C)cc2C)cs1 (stereo not given) | 89.05 |
| Cc1cc(C)n(CC(=O)N2CCCCC2CCc2cccs2)c(=O)n1 (stereo not given) | 103.5 |
| COC(=O)c1ccc(F)c(Cn2nc(C)cc2C)c1 | -3.045 |
| Fc1ccc(OCC2CCCO2)c(NCc2cn3cccnc3n2)c1 (stereo not given) | -2.31 |
| COc1ccccc1OCc1cc(C(=O)N2C[C@@H](C)O[C@@H](C)C2)n[nH]1 | -20.33 |
| COCCC(=O)N(C)Cc1nc(C(F)(F)F)cs1 | 98.57 |
| Cc1noc(CCCC(=O)N2CCN(C)CC2c2ccccc2)n1 (stereo not given) | 7.741 |
| CCN(CC)C(=O)c1cc(Br)cc(S(=O)(=O)N2CCOCC2)c1F | -12.93 |
| CCC(=O)c1ccc(OCC(=O)NCC2CC(CC)=NO2)cc1 (stereo not given) | 0.5795 |
| COc1cc(CCNC(=O)NCCC2CCCO2)ccc1C (stereo not given) | -11.71 |

| Compound | Percent Effect [%] |
| --- | --- |
| COc1ccc(S(=O)(=O)Nc2cccnc2-n2cncn2)c(C)c1 | -3.562 |
| CN1CCC(NC(=O)Nc2ccc(F)c(Br)c2)C1=O (stereo not given) | -1.465 |
| CCN1N=C(C(=O)N2CCCC(c3noc(C)n3)C2)CCC1=O (stereo not given) | -1.234 |
| CN(CC(=O)NCCc1cc2ccccc2o1)S(C)(=O)=O | 6.714 |
| NC(=O)C1CCN(c2nc3nccc(-c4ccccc4)c3c(=O)[nH]2)CC1 | -1.836 |
| CC(C)n1ccnc1C1CCCN(c2ncccc2C(N)=O)C1 (stereo not given) | 2.955 |
| O=C(O)C(F)(F)F.O=C(O)C(F)(F)F.c1cnc(N2CCC3(CC2)CC(NCC2CC2)c2ccccc23)nc1 (stereo not given) | 1.529 |
| CC(=O)N[C@@H]1CN(S(=O)(=O)c2ccc(Cl)cc2)C[C@H]1O | 155.9 |
| CC(C)(C)CC(=O)N1CC[C@@H](CC(=O)O)[C@@H](CCN2CCCCC2)C1 | -5.604 |
| Cc1cccc(CN2CCC3(CCCN(C(=O)NC(C)C)C3)C2=O)n1.O=C(O)C(F)(F)F (stereo not given) | -6.059 |
| Cn1cc(CN2C[C@@H]3CCCO[C@@H]3[C@H](NC(=O)CC3CC3)C2)cn1.O=C(O)C(F)(F)F | -5.365 |
| CCS(=O)(=O)N1CCC2(CN(c3cccc(F)c3)C(=O)CN2C)C1.O=C(O)C(F)(F)F (stereo not given) | 7.629 |
| Cc1nc(C)n(CCNC2CCN(c3ncnc4c(C)csc34)CC2)n1 | -4.781 |
| O=C(O)C(F)(F)F.O=C(c1ccc(O)cc1)N1C[C@@H]2OCCN(c3ncccn3)[C@@H]2C1 | 101.3 |
| NCCCC(=O)N1CCC2(CC1)CN(C(=O)c1ccc(Cl)cc1)CCO2 | 114.9 |
| CCN(CC)c1ccc(CNC(=O)c2cnc(C)cn2)cn1 | 0.4576 |
| CC(=O)N1CCCCC1c1cc(C(=O)N2CCOCC2)[nH]n1 (stereo not given) | -8.904 |
| CN(Cc1ccco1)[C@@H]1CN(Cc2ccc(F)cc2)C[C@@H]2CCCO[C@@H]21.O=C(O)C(F)(F)F.O=C(O)C(F)(F)F | 20.99 |
| Cc1ccc(-c2nc(CNc3ccc(C(N)=O)c(C)c3)cs2)o1 | 16.54 |
| CCCc1cc(C(=O)N2C[C@H]3CC=C(C)C[C@H]3C2)ccn1 | -1.263 |
| CN(CCCc1nccn1C)c1nccc(-c2cc(C(=O)O)ccn2)n1 | 93.19 |
| CCCNc1ccc(C(=O)NCCc2cccc(OC)c2)cn1 | 121.7 |
| CCc1cnc(N2CCCC(CCC(N)=O)C2)nc1 (stereo not given) | 109.3 |
| CC(C)CN1CCC(N2CCC(C(=O)N(C)C)CC2)CC1.O=C(O)C(F)(F)F.O=C(O)C(F)(F)F | 126.3 |

Reference: ChEMBL document CHEMBL3988442, “University of Dundee, Small-Polar-MMV Screening Library” (2021)
